According to PubChem BioAssay (NCI):
About 83,000 compounds went through this panel and 20% of them were active in at least one assay; those are over-represented in the sample as a whole.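 Values shown are percent growth following 48 h exposure of cells in 96-well plates to a single concentration of compound; below 10 was considered active.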 Activity calls are given as the source filed them.

Tests used:
Assay in all cases: NCI-60 one-dose screen, 48 h (100 = growth as untreated, 0 = no growth, -100 = all killed)
Settings in all cases: 10 µM unless noted
NCI-H23 lung = system: NCI-H23 lung
NCI-H226 lung = system: NCI-H226 lung
NCI-H322M lung = system: NCI-H322M lung
HOP-62 NSCLC = system: HOP-62 NSCLC
NCI-H460 lung = system: NCI-H460 lung
HOP-92 NSCLC = system: HOP-92 NSCLC
NCI-H522 lung = system: NCI-H522 lung
A549/ATCC NSCLC = system: A549/ATCC NSCLC
786-0 renal = system: 786-0 renal
COLO 205 colon = system: COLO 205 colon

Measured: growth

Cc1csc(Nc2nc(-c3ccccn3)nc(C(Cl)(Cl)Cl)n2)n1
inactive: NCI-H23 lung 84.9% | NCI-H226 lung 101% | NCI-H322M lung 80.5% | HOP-62 NSCLC 101% | NCI-H460 lung 84% | HOP-92 NSCLC 94.1% | NCI-H522 lung 86.7% | A549/ATCC NSCLC 79.4% | 786-0 renal 94.8% | COLO 205 colon 92%

O=C1c2c(c3c4ccccc4[nH]c3c3ccc4ccccc4c23)C(=O)N1CCN1CCOCC1
active: NCI-H460 lung 2.17%
inactive: NCI-H23 lung 32.6% | NCI-H226 lung 61.4% | NCI-H322M lung 51.8% | HOP-62 NSCLC 45.8% | HOP-92 NSCLC 66.1% | NCI-H522 lung 29.1% | A549/ATCC NSCLC 28.8% | 786-0 renal 52.5% | COLO 205 colon 55.5%

Cc1cc(N2CCN(CC(=O)Nc3ccc4c(ccn4C)c3)CC2)nc(N2CCCCCC2)n1
inactive: NCI-H23 lung 99.9% | NCI-H226 lung 97.9% | NCI-H322M lung 92.9% | HOP-62 NSCLC 80.2% | NCI-H460 lung 101% | HOP-92 NSCLC 60.5% | NCI-H522 lung 73.3% | A549/ATCC NSCLC 85.3% | 786-0 renal 93.8% | COLO 205 colon 81.1%

N#C/C(=C\c1c(-c2ccccc2)[nH]c2ccccc12)C(N)=O
inactive: NCI-H23 lung 85.4% | NCI-H226 lung 95.1% | NCI-H322M lung 104% | HOP-62 NSCLC 87.4% | NCI-H460 lung 92.2% | HOP-92 NSCLC 65.1% | NCI-H522 lung 83.3% | A549/ATCC NSCLC 89.5% | 786-0 renal 98.7% | COLO 205 colon 92.8%

Cn1cc(-c2csc(-c3cn(C(=O)OC(C)(C)C)c4ccc(Br)cc34)n2)c2ccnc(Cl)c21
inactive: NCI-H23 lung 81.7% | NCI-H226 lung 73.3% | NCI-H322M lung 85.3% | HOP-62 NSCLC 68.5% | NCI-H460 lung 68.7% | HOP-92 NSCLC 58.8% | NCI-H522 lung 66.7% | A549/ATCC NSCLC 70.3% | 786-0 renal 74.7% | COLO 205 colon 90.9%

CCN(CC)CCCCCNc1cc(OC(=O)c2ccc(Cl)cc2)cc2cccnc12
inactive: NCI-H23 lung 93.9% | NCI-H226 lung 105% | NCI-H322M lung 106% | HOP-62 NSCLC 95.8% | NCI-H460 lung 110% | HOP-92 NSCLC 38.2% | NCI-H522 lung 24.4% | A549/ATCC NSCLC 95.3% | 786-0 renal 106% | COLO 205 colon 33.9%

N=C(N)c1ccc(-c2ccc(-c3ccc(Cl)cc3Cl)s2)cc1
inactive: NCI-H23 lung 56.5% | NCI-H226 lung 77.9% | NCI-H322M lung 13.9% | HOP-62 NSCLC 34.1% | HOP-92 NSCLC 75.2%
active: NCI-H460 lung -66.3% | NCI-H522 lung -28.6% | A549/ATCC NSCLC -30.2% | 786-0 renal -18% | COLO 205 colon -31.6%

Nc1c(C(=O)Nc2ccccc2C(F)(F)F)sc2nc3c(cc12)CCC3
inactive: NCI-H23 lung 95.7% | NCI-H226 lung 82.6% | NCI-H322M lung 87.5% | HOP-62 NSCLC 88.6% | NCI-H460 lung 105% | HOP-92 NSCLC 96.6% | NCI-H522 lung 85.7% | A549/ATCC NSCLC 90.4% | 786-0 renal 93% | COLO 205 colon 115%

CC(C)COc1nc2c(c(=O)n(C)c(=O)n2C)n1C
inactive: NCI-H23 lung 98.5% | NCI-H226 lung 94.5% | NCI-H322M lung 105% | HOP-62 NSCLC 99% | NCI-H460 lung 105% | HOP-92 NSCLC 93.7% | NCI-H522 lung 101% | A549/ATCC NSCLC 106% | 786-0 renal 104% | COLO 205 colon 109%

O=c1c2ccccc2n2cnc3ccc(Cl)c1c32
inactive: NCI-H23 lung 86.2% | NCI-H226 lung 93.9% | NCI-H322M lung 90.2% | HOP-62 NSCLC 93.1% | NCI-H460 lung 58.5% | HOP-92 NSCLC 102% | NCI-H522 lung 65.4% | A549/ATCC NSCLC 67.8% | 786-0 renal 73.3% | COLO 205 colon 91.8%

Cn1c(=O)cc2c3c(c(NCCCO)ccc31)C(=O)c1ccccc1-2
inactive: NCI-H23 lung 47.2% | NCI-H226 lung 38.4% | NCI-H322M lung 41.4% | HOP-62 NSCLC 43.8% | NCI-H460 lung 16.8% | HOP-92 NSCLC 74.8% | NCI-H522 lung 22.2% | A549/ATCC NSCLC 33.5% | 786-0 renal 38.6% | COLO 205 colon 27.8%

CCn1cc(C(=O)O)c(=O)c2cc(F)c(N3CCN(CC(=O)Nc4ccc(S(=O)(=O)Nc5nccc(C)n5)cc4)C(C)C3)c(F)c21 (stereo not given)
inactive: NCI-H23 lung 103% | NCI-H226 lung 97.1% | NCI-H322M lung 104% | HOP-62 NSCLC 103% | NCI-H460 lung 104% | HOP-92 NSCLC 119% | NCI-H522 lung 105% | A549/ATCC NSCLC 111% | 786-0 renal 112% | COLO 205 colon 118%

Cc1ccc(C[P+](c2ccccc2)(c2ccccc2)c2ccccc2)cc1
active: NCI-H23 lung -9.16% | NCI-H460 lung 3.04% | HOP-92 NSCLC -0.267% | COLO 205 colon -15.5%
inactive: NCI-H226 lung 16.1% | NCI-H322M lung 38.8% | HOP-62 NSCLC 13.5% | NCI-H522 lung 10.3% | A549/ATCC NSCLC 26.9% | 786-0 renal 25.6%

Nc1ncnc2c1C(c1ccccc1)c1ccc3ccccc3c1O2 (stereo not given)
inactive: NCI-H23 lung 77.5% | NCI-H226 lung 77.6% | NCI-H322M lung 88% | HOP-62 NSCLC 68.5% | NCI-H460 lung 103% | HOP-92 NSCLC 45.1% | NCI-H522 lung 53.8% | A549/ATCC NSCLC 86% | 786-0 renal 89.7% | COLO 205 colon 92.8%

CN(C)c1ccc(-c2c(C#N)c(N)nn2C(=O)c2ccc(NC(=O)c3ccccn3)cc2)cc1
inactive: NCI-H23 lung 96.5% | NCI-H226 lung 98.2% | NCI-H322M lung 96.7% | HOP-62 NSCLC 94.3% | NCI-H460 lung 94.2% | HOP-92 NSCLC 94.9% | NCI-H522 lung 91.4% | A549/ATCC NSCLC 96.1% | 786-0 renal 96% | COLO 205 colon 104%

O=C(CSC(=S)n1cnnc1)NC(=O)c1ccccc1
inactive: NCI-H23 lung 102% | NCI-H226 lung 100% | NCI-H322M lung 103% | HOP-62 NSCLC 106% | NCI-H460 lung 112% | HOP-92 NSCLC 101% | NCI-H522 lung 92.4% | A549/ATCC NSCLC 114% | 786-0 renal 104% | COLO 205 colon 119%

CCOC(=O)n1cc(-c2nonc2-c2cn(C(=O)OCC)c3ccc(Br)cc23)c2ccccc21
inactive: NCI-H23 lung 67.9% | NCI-H226 lung 79.4% | NCI-H322M lung 70% | HOP-62 NSCLC 72.3% | NCI-H460 lung 81.6% | HOP-92 NSCLC 63.2% | NCI-H522 lung 70.6% | A549/ATCC NSCLC 74.4% | 786-0 renal 90.6% | COLO 205 colon 84.2%

COc1ccc(-c2nc3cc(C(=O)NCc4ccccc4)ccc3n2C2CCCCC2)cc1
inactive: NCI-H23 lung 99.6% | NCI-H226 lung 102% | NCI-H322M lung 81% | HOP-62 NSCLC 90.1% | NCI-H460 lung 72.2% | HOP-92 NSCLC 92.8% | NCI-H522 lung 76.8% | A549/ATCC NSCLC 74% | 786-0 renal 70.8% | COLO 205 colon 64.7%

CCCc1c(OC(=O)c2ccccc2)nc2[nH]c(=O)sc2c1C
inactive: NCI-H23 lung 99% | NCI-H226 lung 89.9% | NCI-H322M lung 101% | HOP-62 NSCLC 95.6% | NCI-H460 lung 103% | HOP-92 NSCLC 93.3% | NCI-H522 lung 87.4% | A549/ATCC NSCLC 99.6% | 786-0 renal 106% | COLO 205 colon 101%

CNC(=O)c1ccccc1Oc1nc(Nc2cc(OC)c(OC)c(OC)c2)ncc1Br
inactive: NCI-H23 lung 55.2% | NCI-H226 lung 21.8% | NCI-H322M lung 58.5% | HOP-62 NSCLC 49.7% | NCI-H460 lung 43.9% | HOP-92 NSCLC 60.6% | NCI-H522 lung 53.9% | A549/ATCC NSCLC 46.4% | 786-0 renal 48.9%
active: COLO 205 colon -12.6%

CC1(C)CC(=O)C2=C(C1)N(c1ccc(OC(F)(F)F)cc1)C(N)=C(C#N)C2c1ccc(Br)cc1F (stereo not given)
active: HOP-62 NSCLC 6.8%
inactive: NCI-H23 lung 75.8% | NCI-H226 lung 33.1% | NCI-H322M lung 59.1% | NCI-H460 lung 25.3% | HOP-92 NSCLC 39.8% | NCI-H522 lung 88.6% | A549/ATCC NSCLC 44.1% | 786-0 renal 35.7% | COLO 205 colon 93.8%

O=C(N(c1ccccc1)c1ccccc1)n1cc(I)c2nc(Cl)nc(Cl)c21
active: NCI-H522 lung 3.35%
inactive: NCI-H23 lung 72.6% | NCI-H226 lung 71.8% | NCI-H322M lung 92.6% | HOP-62 NSCLC 43.9% | NCI-H460 lung 43.8% | HOP-92 NSCLC 71.8% | A549/ATCC NSCLC 60.2% | 786-0 renal 57.7% | COLO 205 colon 79.4%

O=C(OC(CO)C(=O)NC12CC3CC(CC(C3)C1)C2)c1ccc(Cl)cc1 (stereo not given)
inactive: NCI-H23 lung 105% | NCI-H226 lung 92.4% | NCI-H322M lung 102% | HOP-62 NSCLC 103% | NCI-H460 lung 107% | HOP-92 NSCLC 87.2% | NCI-H522 lung 99.3% | A549/ATCC NSCLC 97.2% | 786-0 renal 101% | COLO 205 colon 110%

O=C(CN1CCCCC1)Nc1nc(-c2cc3ccccc3oc2=O)cs1
inactive: NCI-H23 lung 109% | NCI-H226 lung 88.3% | NCI-H322M lung 93.9% | HOP-62 NSCLC 96.2% | NCI-H460 lung 103% | HOP-92 NSCLC 98.7% | NCI-H522 lung 93.6% | A549/ATCC NSCLC 102% | 786-0 renal 95.4% | COLO 205 colon 116%

COc1ccc(C(O)c2cc3c(N)c(C(=O)Nc4cccc(Br)c4)sc3nc2C)cc1 (stereo not given)
active: NCI-H226 lung 3.81% | NCI-H460 lung 0.823% | NCI-H522 lung 9.45% | COLO 205 colon -25%
inactive: NCI-H23 lung 21.9% | NCI-H322M lung 45.9% | HOP-62 NSCLC 24.3% | HOP-92 NSCLC 24.7% | A549/ATCC NSCLC 11.2% | 786-0 renal 15.3%

O=C(Nc1nc2ccc(C(=O)N3CCN(/C=C/c4ccccc4)CC3)cc2s1)c1ccc(NCCc2ccccc2)c([N+](=O)[O-])c1
inactive: NCI-H23 lung 51% | NCI-H226 lung 62.1% | NCI-H322M lung 82.8% | HOP-62 NSCLC 58.4% | NCI-H460 lung 16.5% | HOP-92 NSCLC 51.8% | NCI-H522 lung 48.3% | A549/ATCC NSCLC 55.2% | 786-0 renal 69.7% | COLO 205 colon 18.5%
